From PubChem BioAssay AID449762 (Southern Research Specialized Biocontainment Screening …, 2010)
The campaign covered roughly 330,000 compounds. About 1,900 (0.58%) were called active. Inconclusive results (about 4%) are left out. These entries were drawn from the full list. Entries with a potency or affinity are not part of this list. Values without a mark were called inactive. No stated cut-off is given here; in the data, inconclusive means inhibition above about 70% without an active follow-up result; inactive means below that.

assay: M. tuberculosis growth inhibition, HTS (AID 449762);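 further: bacterial growth assessed after seven days of incubation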; settings: M. tuberculosis H37Rv growth inhibition, 7H9 media; at 25 µM; active compounds read high

SMILES | inhibition [%]
CCCCCOc1ccc(NS(C)(=O)=O)cc1 | -0.68
CCCOc1ccc(NC2=CC(=O)CC(C)(C)C2)cc1 | 0.84
COc1ccccc1NS(=O)(=O)c1ccc(O)c(C(=O)OCc2cccc([N+](=O)[O-])c2)c1 | -3.81
O=C(NCC1CCCO1)C(c1cccs1)N(Cc1ccccc1)C(=O)c1ccc(-c2ccccc2)[nH]1 (stereo not given) | 14.9
O=C(NCC1CCCO1)C(c1cccs1)N(Cc1cccs1)C(=O)c1ccc(-c2ccccc2)[nH]1 (stereo not given) | 0.19
COc1cc(NC(=S)NCCCO)c(OC)cc1Cl | -4.61
CC(=O)c1ccc(C(=O)N2CCCC(CCC(=O)N(C)CCc3ccccn3)C2)s1 (stereo not given) | -4.61
OCC1(Cc2cccc(C(F)(F)F)c2)CCN(Cc2cc(F)cc(F)c2)CC1 | 14
Cc1c(CN2CCC(CO)(Cc3ccccc3)CC2)c2ccccc2n1C | -7.19
O=C(CN(C(=O)CCC(=O)Nc1nccs1)c1ccc(F)cc1)NCc1ccccc1 | -3.51
CCOC(=O)Cn1cc(-c2ccccc2)nn1 | -3.68
Cc1cc(C(F)(F)F)c2c(n1)sc1c(O)cc(=O)[nH]c12 | -2.51
O=c1cc(O)c2sc3nc(-c4ccccc4)cc(C(F)(F)F)c3c2[nH]1 | 5.22
COc1cc(/C=C2\SC(=S)N(N3CCOCC3)C2=O)cc(OC)c1OC | 3.16
Cc1ccc(C(C)C)c(OCC(=O)NS(=O)(=O)c2ccc(Cl)cc2)c1 | -3.31
Cc1ccc(C(=O)N2CCN3C(=O)c4ccccc4C23c2ccc(Cl)cc2)cc1 (stereo not given) | 13.6
O=C(c1ccccc1)N1CCN2C(=O)c3ccccc3C12c1ccc(Cl)cc1 (stereo not given) | 4.61
COc1cccc(NC(=O)Nc2ccc(Br)cn2)c1 | 4.97
O=c1cc(CSCc2ccc(Cl)cc2)[nH]c(=O)[nH]1 | -3.47
Cc1[nH][nH]c(=O)c1N=Nc1ccc(Cl)cc1 | -1.91
CCCNC(=O)c1onc(CSc2ccc(Cl)cc2)c1C(=O)NCCOC | -3.57
Nn1c(SCc2ccc([N+](=O)[O-])cc2)nc2ccccc2c1=O | 16.5
Nc1c(C(=O)OCC2CCCO2)c2nc3ccccc3nc2n1C1CCCCC1 (stereo not given) | 1.24

SMILES | inhibition [%]
CCCCn1c(N)c(C(=O)OCC2CCCO2)c2nc3ccccc3nc21 (stereo not given) | 15.8
CCc1ccccc1N(CC(=O)NC1CCCCC1)C(=O)CNC(=O)c1ccco1 | 2.96
O=C(NCc1ccco1)C1CCCN(c2ncnc3c2nc2n3CCCCC2)C1 (stereo not given) | 1.1
O=C(O)C1CCN(S(=O)(=O)c2cccc3nsnc23)CC1 | 0.03
Cc1c(C(=O)NC(=S)NCC(C)C)oc2ccccc12 | -6.41
COc1ccccc1C1c2ccc3ccccc3c2Oc2ncn(CCCO)c(=N)c21 (stereo not given) | 5.41
COc1ccc(C2c3ccc4ccccc4c3Oc3ncn(CCO)c(=N)c32)cc1OC (stereo not given) | 6.98
Cc1c(Br)c([N+](=O)[O-])nn1CC(=O)c1ccccc1 | -1.84
COC(=O)Cn1c(C)nc([N+](=O)[O-])c1Br | 0.3
Cc1ccc(S(=O)(=O)NC(Cc2ccc(Cl)cc2)C(=O)O)cc1 (stereo not given) | 4.83
COc1ccccc1-c1c(C)oc2c(CN3CCOCC3)c(O)ccc2c1=O | 0.75
COc1cc(C(=O)N/N=C/c2ccsc2C)cc(OC)c1OC | 17.9
COc1ccc(Br)cc1/C=N/NC(=O)c1cc(OC)c(OC)c(OC)c1 | -3.85
Cc1ccc(CCNC(=O)C2CCN(S(=O)(=O)c3ccc4nc5c(c(C(=O)O)c4c3)CCCC5)CC2)cc1 | -1.27
Cc1nc2ncnn2c(Nc2ccc3c(c2)OCCO3)c1C | 6.9
COc1ccc(NC(=O)COC(=O)CCC2CCCCC2)cc1 | 8.09
COc1ccc(Cl)c2sc(N3CCN(C(=O)C4=COCCO4)CC3)nc12 | 35.6
O=C(C1=COCCO1)N1CCN(c2nc3ccc([N+](=O)[O-])cc3s2)CC1 | 1.78
COc1ccc(NC(=O)COC(=O)/C=C/c2ccccc2[N+](=O)[O-])cc1OC | 0.41
Cc1sc2ncn(CC(=O)N3CCN(c4ccccn4)CC3)c(=O)c2c1S(=O)(=O)N1CCCCC1 | -2.75
FC(F)(F)c1ccc2c(c1)N(CCCN1CCN(CCCl)CC1)c1ccccc1S2 | 4.41
CN1CCN(CCCN2c3ccccc3Sc3ccc(S(=O)(=O)N(C)C)cc32)CC1 | 7.63
CS(=O)(=O)c1ccc(Cl)c(NC(=O)C2CC(=O)N(Cc3ccco3)C2)c1 (stereo not given) | 3.6

SMILES | inhibition [%]
S=C(NC1CCCC1)N1CCN(c2ccccn2)CC1 | -3.07
CC1=NN(C(=O)c2ccccc2)C(O)(c2ccc(Br)cc2)C1 (stereo not given) | -3.64
CC1=NN(C(=O)c2ccc(Cl)cc2)C(O)(c2ccccc2)C1 (stereo not given) | 28
Cc1cccc(NC(=O)CNC(=O)c2sc3ccccc3c2Cl)n1 | -2.76
COc1ccc([C@@H]2CC=C(C(=O)O)[C@H](c3ccc(C(C)(C)C)cc3)N2S(=O)(=O)c2ccc(C)cc2)cc1OC | 4.96
CCS(=O)(=O)c1ccc2c(c1)N(S(C)(=O)=O)CC(C(=O)NC1CC1)O2 (stereo not given) | 0.09
O=C(O)Cn1c(=O)c(-c2ccccc2)nc2ccccc21 | -12.6
On1c(-c2ccccc2)nc2ccccc21 | 9.54
N#Cc1ccccc1S(=O)(=O)N1CCN(CC(O)COc2ccccc2F)CC1 (stereo not given) | 3.84
N=C1C(c2ccccc2)=C(O)CN1c1cccc2ccccc12 | -2.85
CCOc1ccc(/C=C2\SC(=S)N(N3C(=O)C4CC4C3=O)C2=O)cc1 (stereo not given) | -8.07
CCc1ccc(NC(=S)Nc2ccc3cn[nH]c3c2)cc1 | 32
CCNC(=S)Nc1ccc2cn[nH]c2c1 | -5.21
CCCCn1cnc2c(oc3ccccc32)c1=O | -0.57
Nc1nn(S(=O)(=O)c2ccccc2)cc1-c1cccc([N+](=O)[O-])c1 | 1.89
CN(C)[C@@H]1C(=O)C(C(N)=O)=C(O)[C@@]2(O)C(=O)C3=C(O)c4c(O)ccc(Cl)c4[C@@](C)(O)[C@H]3C[C@@H]12 | 5.01
CCOc1ccc(NC(=O)CCC(=O)Oc2ccc(C)cc2)cc1 | -3.3
O=C(COC(=O)Cc1ccsc1)Nc1ccccc1 | -4.1
C=CCNC(=S)NNC(=O)c1csc(CC)c1 | -5.45
Cc1ccc(NC(=O)C(C)N=C2NS(=O)(=O)c3ccccc32)cc1F (stereo not given) | 11
CC(=O)N1CCN(c2ccc([N+](=O)[O-])c(-n3nc(C)cc3C)c2)CC1 | 1.6
CC(=O)N1CCN(c2ccc([N+](=O)[O-])cc2)CC1 | -5.3
CCOc1ccccc1OCC(=O)OCC(=O)c1c(N)n(CC(C)C)c(=O)n(C)c1=O | 0.88

SMILES | inhibition [%]
CC(=O)OCC(=O)C1CCC2C3CC=C4CC(O)CCC4(C)C3CCC12C (stereo not given) | -10.9
CN(Cc1cccc(Cl)c1Cl)C(=O)c1cccc(S(=O)(=O)N2CCN(Cc3ccccc3)CC2)c1 | -12.3
Cc1nn(-c2ccc(F)cc2)c2nc(N)c(C#N)c(-c3ccc(O)c(O)c3)c12 | 1.53
COc1cc(-c2c(C#N)c(=O)[nH]c3c2c(C)nn3-c2ccccc2)ccc1O | 51.3
O=C1c2ccc([N+](=O)[O-])cc2S(=O)(=O)N1Cc1ccccc1 | -6.93
CCc1noc(C)c1C(=O)Nc1nc(-c2cc(C)ccc2C)c(C)s1 | -0.88
CCc1noc(C)c1C(=O)Nc1nc2ccc(F)cc2s1 | 68.5
CC(=NCc1ccc2c(c1)OCO2)c1c(O)[nH]c(=O)[nH]c1=O | -12.3
CC(=NCc1cccnc1)C1=C(O)c2ccccc2C1=O | -1.08
CCn1c(=O)c2cc(C(=O)NCCC(C)C)sc2c2ccccc21 | 9.29
O=C(Cn1nnc2ccccc21)c1cccc([N+](=O)[O-])c1 | -4.83
CN(C(=O)c1ccc(-c2ccccc2)cc1)C1CCCCC1 | 53.6
CCOc1ccc(NS(=O)(=O)c2ccc(C(=O)N(C)CC(=O)Nc3ccc(C)cc3)cc2)cc1 | 56.7
CCSc1ccc(-c2nn(-c3ccccc3)cc2/C=C(/C#N)C(=O)NCCCOC)cc1 | 6.88
CCCSc1ccc(-c2nn(-c3ccccc3)cc2/C=C(/C#N)C(=O)NCCCOC)cc1 | -1.57
O=C(N/N=C(/CC(=O)c1cccs1)C(F)(F)F)c1ccc(O)cc1 | 33.1
O=C(N/N=C(\CC(=O)c1cccs1)C(F)(F)F)c1cccnc1 | -1.08
CC(C)Nc1nc(NC(C)C)nc(OCCOC(=O)c2ccccc2)n1 | 2.84
CCOC(=O)[C@@H]1[C@H]2COc3cc(OC)ccc3[C@H]2N2C(=O)N(c3ccc(C(F)(F)F)cc3)C(=O)[C@@]12C | 6.64
CCOC(=O)[C@@H]1[C@H]2COc3cc(OC)ccc3[C@@H]2N2C(=O)N(c3ccc(C(F)(F)F)cc3)C(=O)[C@]12C | 1.49
O=C(CC1SC(=O)N(c2ccccc2)C1=O)Nc1ccc(Cl)cc1 (stereo not given) | -2.72
